# In article PMC12820563, “FoxP3 forms a head-to-head dimer in vivo and stabilizes its multimerization on adjacent microsatellites”:
# Over roughly 16,000 sequences, “rpm ratio (pull-down/input)” has its median near 0.5; the highest 2% begin near 5.5. This is one part of a sample in which the highest values are shown more often than they occur.
# Target: T1, MBP-FoxP3dN (Mus musculus, UniProt Q99JB6 188-423)
# T1 sequence: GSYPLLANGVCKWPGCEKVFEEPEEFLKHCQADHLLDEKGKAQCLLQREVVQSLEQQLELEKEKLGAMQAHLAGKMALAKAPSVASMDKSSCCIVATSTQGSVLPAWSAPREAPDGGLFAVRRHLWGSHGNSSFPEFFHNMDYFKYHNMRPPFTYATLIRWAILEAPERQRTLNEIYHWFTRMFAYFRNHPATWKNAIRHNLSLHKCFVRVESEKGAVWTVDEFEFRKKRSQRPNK
# Test: PD-seq (MBP pull-down with sequencing); 20 mM Tris-HCl pH 7.5, 100 mM NaCl, 1.5 mM MgCl2, 0.4 uM protein, 0.1 uM dsDNA library, 30 min, room temperature, amylose pull-down; high values mean tight binding
# Settings: protein: recombinant; tags: His6-MBP; chain copies: 2; dsDNA, one strand shown
# In short: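 Binding is reads-per-million enrichment of pull-down over input, with replicates pooled. It comes from 30 min room-temperature incubation in Tris pH 7.5 buffer with NaCl and MgCl2 of 0.4 µM His6-MBP-tagged, N-terminally truncated mouse FoxP3 or FoxP1 fragment from E. coli with 0.1 µM Klenow-filled degenerate double-stranded DNA library, followed by amylose resin capture, three washes and Illumina sequencing of the released DNA.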
row,Sequence,binding signal
1,GATGATTGTTCTCCCAGCTGATGAATTTGTTAGTTCGAGTAAACAAATTTTCCTAATCTTTCTGTTCAAGCGCCATCTAC,7.44 RPM ratio (pull-down/input)
2,GATGATTGTTCTCCCAGCTGATGAATTGTTCCTGTCGAGTAAACAAATTTTCCTAATCTTTCTGTTCAAGCGCCATCTAC,0.351 RPM ratio (pull-down/input)
3,GATGATTGTTCTCCCAGCTGATGAATTCTGTTTTTCGAGTAAACAAATTTTCCTAATCTTTCTGTTCAAGCGCCATCTAC,5.51 RPM ratio (pull-down/input)
4,GATGATTGTTCTCCCAGCTGATGAATTCTACAACTCGAGTAAACAAATTTTCCTAATCTTTCTGTTCAAGCGCCATCTAC,0.303 RPM ratio (pull-down/input)
5,GATGATTGTTCTCCCAGCTGATGAATTCAAAACCTCGAGTAAACAAATTTTCCTAATCTTTCTGTTCAAGCGCCATCTAC,0.276 RPM ratio (pull-down/input)
6,GATGATTGTTCTCCCAGCTGATGAATTGAATTGATCGAGTAAACAAATTTTCCTAATCTTTCTGTTCAAGCGCCATCTAC,0.917 RPM ratio (pull-down/input)
7,GATGATTGTTCTCCCAGCTGATGAATTTGTCTATTCGAGTAAACAAATTTTCCTAATCTTTCTGTTCAAGCGCCATCTAC,5.7 RPM ratio (pull-down/input)
8,GATGATTGTTCTCCCAGCTGATGAATTTCGCATTTCGAGTAAACAAATTTTCCTAATCTTTCTGTTCAAGCGCCATCTAC,6.94 RPM ratio (pull-down/input)
9,GATGATTGTTCTCCCAGCTGATGAATTCATAGGCTCGAGTAAACAAATTTTCCTAATCTTTCTGTTCAAGCGCCATCTAC,0.321 RPM ratio (pull-down/input)
10,GATGATTGTTCTCCCAGCTGATGAATTTTTTGTATCGAGTAAACAAATTTTCCTAATCTTTCTGTTCAAGCGCCATCTAC,0.521 RPM ratio (pull-down/input)
11,GATGATTGTTCTCCCAGCTGATGAATTTACTTCTTCGAGTAAACAAATTTTCCTAATCTTTCTGTTCAAGCGCCATCTAC,0.632 RPM ratio (pull-down/input)
12,GATGATTGTTCTCCCAGCTGATGAATTACGCAAATCGAGTAAACAAATTTTCCTAATCTTTCTGTTCAAGCGCCATCTAC,0.792 RPM ratio (pull-down/input)
13,GATGATTGTTCTCCCAGCTGATGAATTTAAGGCATCGAGTAAACAAATTTTCCTAATCTTTCTGTTCAAGCGCCATCTAC,0.732 RPM ratio (pull-down/input)
14,GATGATTGTTCTCCCAGCTGATGAATTGCAAGCGTCGAGTAAACAAATTTTCCTAATCTTTCTGTTCAAGCGCCATCTAC,0.974 RPM ratio (pull-down/input)
15,GATGATTGTTCTCCCAGCTGATGAATTGTTAGATTCGAGTAAACAAATTTTCCTAATCTTTCTGTTCAAGCGCCATCTAC,0.635 RPM ratio (pull-down/input)
16,GATGATTGTTCTCCCAGCTGATGAATTCGCATTCTCGAGTAAACAAATTTTCCTAATCTTTCTGTTCAAGCGCCATCTAC,4.89 RPM ratio (pull-down/input)
17,GATGATTGTTCTCCCAGCTGATGAATTGCGCAACTCGAGTAAACAAATTTTCCTAATCTTTCTGTTCAAGCGCCATCTAC,6.43 RPM ratio (pull-down/input)

row,Sequence,binding signal
1,GATGATTGTTCTCCCAGCTGATGAATTATTCATCTCGAGTAAACAAATTTTCCTAATCTTTCTGTTCAAGCGCCATCTAC,0.399 RPM ratio (pull-down/input)
2,GATGATTGTTCTCCCAGCTGATGAATTTTGTGCATCGAGTAAACAAATTTTCCTAATCTTTCTGTTCAAGCGCCATCTAC,2.27 RPM ratio (pull-down/input)
3,GATGATTGTTCTCCCAGCTGATGAATTGCCAAATTCGAGTAAACAAATTTTCCTAATCTTTCTGTTCAAGCGCCATCTAC,0.453 RPM ratio (pull-down/input)
4,GATGATTGTTCTCCCAGCTGATGAATTGAATATTTCGAGTAAACAAATTTTCCTAATCTTTCTGTTCAAGCGCCATCTAC,0.671 RPM ratio (pull-down/input)
5,GATGATTGTTCTCCCAGCTGATGAATTCCGCCACTCGAGTAAACAAATTTTCCTAATCTTTCTGTTCAAGCGCCATCTAC,6.15 RPM ratio (pull-down/input)
6,GATGATTGTTCTCCCAGCTGATGAATTGGGTGTCTCGAGTAAACAAATTTTCCTAATCTTTCTGTTCAAGCGCCATCTAC,1.29 RPM ratio (pull-down/input)
7,GATGATTGTTCTCCCAGCTGATGAATTGTGGGGGTCGAGTAAACAAATTTTCCTAATCTTTCTGTTCAAGCGCCATCTAC,0.783 RPM ratio (pull-down/input)
8,GATGATTGTTCTCCCAGCTGATGAATTATGATTTTCGAGTAAACAAATTTTCCTAATCTTTCTGTTCAAGCGCCATCTAC,1.8 RPM ratio (pull-down/input)
9,GATGATTGTTCTCCCAGCTGATGAATTACCCAACTCGAGTAAACAAATTTTCCTAATCTTTCTGTTCAAGCGCCATCTAC,0.253 RPM ratio (pull-down/input)
10,GATGATTGTTCTCCCAGCTGATGAATTTGTTGTATCGAGTAAACAAATTTTCCTAATCTTTCTGTTCAAGCGCCATCTAC,7.55 RPM ratio (pull-down/input)
11,GATGATTGTTCTCCCAGCTGATGAATTATGAATCTCGAGTAAACAAATTTTCCTAATCTTTCTGTTCAAGCGCCATCTAC,2.3 RPM ratio (pull-down/input)
12,GATGATTGTTCTCCCAGCTGATGAATTTCGTCAATCGAGTAAACAAATTTTCCTAATCTTTCTGTTCAAGCGCCATCTAC,0.411 RPM ratio (pull-down/input)
13,GATGATTGTTCTCCCAGCTGATGAATTGTATTTTTCGAGTAAACAAATTTTCCTAATCTTTCTGTTCAAGCGCCATCTAC,3.78 RPM ratio (pull-down/input)
14,GATGATTGTTCTCCCAGCTGATGAATTTTCGCATTCGAGTAAACAAATTTTCCTAATCTTTCTGTTCAAGCGCCATCTAC,6.27 RPM ratio (pull-down/input)
15,GATGATTGTTCTCCCAGCTGATGAATTCTTTGTATCGAGTAAACAAATTTTCCTAATCTTTCTGTTCAAGCGCCATCTAC,0.57 RPM ratio (pull-down/input)
16,GATGATTGTTCTCCCAGCTGATGAATTCTTGCTGTCGAGTAAACAAATTTTCCTAATCTTTCTGTTCAAGCGCCATCTAC,0.508 RPM ratio (pull-down/input)
